{"source": "PubChem BioAssay AID504843", "about": "(Broad Institute, 2011)", "note": "Out of some 1,200 compounds screened, about 360 (30%) were called active. The rule behind the calls is not given here. Only a sample is shown. Measured potencies and affinities stand elsewhere."}
{"assay": "antibacterial activity by ATP level – BacTiter-Glo luminescence, cherry-picked samples, counter-screen, dose response (AID 504843);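 note: growth measured after 8 h incubation at 30 °C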", "settings": "bacterial growth; series mostly up to 15 µM"}
{"smiles": "CCOC(=O)CC(NC(=O)c1cccc2c1C(=O)N(Cc1cccnc1)C2)c1ccc(OCC)c(OC)c1", "note": "(centres undefined)", "outcome": "inactive"}
{"smiles": "CCc1ccc(C(C(=O)NC2CCCC2)N(CCOC)C(=O)CCC(=O)Nc2cc(C)on2)cc1", "note": "(centres undefined)", "outcome": "inactive"}
{"smiles": "CCCCCCCCCCCCN1[C@@H](CC(=O)O)c2cc(C(F)(F)F)ccc2S1(=O)=O", "outcome": "inactive"}
{"smiles": "Cc1c(OCC(=O)NCCCN2CCOCC2)ccc2c1oc(=O)c1ccccc12", "outcome": "inactive"}
{"smiles": "O=C(NCCCN1CCOCC1)c1cc2cc(Br)ccc2oc1=O", "outcome": "inactive"}
{"smiles": "COc1cccc(C2CC(c3cccc(OC)c3)n3nc(N)nc3N2)c1", "note": "(centres undefined)", "outcome": "inactive"}
{"smiles": "CC(=O)c1ccc(NC(=S)NC(C)c2ccc(Cl)cc2Cl)cc1", "note": "(centres undefined)", "outcome": "inactive"}
{"smiles": "Cc1ccc(NC(=O)C(c2ccc(Cl)cc2)N2CCCCC2)cc1", "note": "(centres undefined)", "outcome": "inactive"}
{"smiles": "CCc1ncc(C)nc1CC", "outcome": "inactive"}
{"smiles": "CN1CCN(C(=S)c2cn(Cc3ccc(Br)cc3)c3ccccc23)CC1", "outcome": "inactive"}
{"smiles": "Cc1nn(-c2ccccc2)c(Cl)c1/C=C(\\CC(=O)O)c1nc2ccccc2s1", "outcome": "inactive"}
{"smiles": "Cc1nn(-c2ccccc2)c(Cl)c1/C=N/NC(=O)c1ccn[nH]1", "outcome": "inactive"}
{"smiles": "COc1ccc(C(=O)NCC(=O)N/N=C/C(C)=C/c2ccco2)cc1OC", "outcome": "inactive"}
{"smiles": "N/C(=N\\OS(=O)(=O)c1ccccc1)c1cccnc1", "outcome": "inactive"}
{"smiles": "CC(Sc1nc2ccccc2c(=O)n1C)C(=O)NC1CCCCC1C", "note": "(centres undefined)", "outcome": "inactive"}
{"smiles": "O=C(NCc1cccs1)c1cccnc1C(=O)O", "outcome": "inactive"}
{"smiles": "CCOCCCNS(=O)(=O)c1ccc(Br)cc1", "outcome": "inactive"}
{"smiles": "O=C1OCCN1C(=O)[C@H]1[C@H](c2ccc(Cl)cc2)C(c2ccccc2)=NN1c1ccccc1", "outcome": "inactive"}
{"smiles": "O=C(Nc1ccc2c(c1)OCCO2)N1CCN(c2ccc(F)cc2)CC1", "outcome": "inactive"}
{"smiles": "COc1ccc(N2CCN(C(=O)C3CCCN(S(=O)(=O)c4cccc5cccnc45)C3)CC2)cc1", "note": "(centres undefined)", "outcome": "inactive"}
{"smiles": "COc1ccc(Cn2nnnc2C(c2cc3ccc(OC)cc3[nH]c2=O)N2CCC(C)CC2)cc1", "note": "(centres undefined)", "outcome": "inactive"}
{"smiles": "Cc1ccc(S(=O)(=O)N(CC(=O)Nc2ccccc2-c2ccccc2)c2ccc(C)cc2C)cc1", "outcome": "inactive"}
{"smiles": "CCS(=O)(=O)c1ccc(NC(=O)c2ccccc2Cl)c(O)c1", "outcome": "inactive"}
{"smiles": "CCn1c(CCn2c3ccccc3c3ccccc32)n[nH]c1=S", "outcome": "inactive"}
{"smiles": "CC(=O)NC(Cc1ccc(F)c(F)c1)C(=O)NC1CCN(c2c(Cc3ccccc3)c(C)nc3ncnn23)CC1", "note": "(centres undefined)", "outcome": "inactive"}
{"smiles": "O=C(Nc1cc(F)ccc1F)C1CCCN(c2ncnc3c2nc2n3CCCCC2)C1", "note": "(centres undefined)", "outcome": "inactive"}
{"smiles": "CCN(CC)S(=O)(=O)c1ccc(NC(=O)Cc2cccs2)cc1", "outcome": "inactive"}
{"smiles": "Oc1ccc(/C=N/Nc2ccccc2)cc1", "outcome": "inactive"}
{"smiles": "COc1ccc(-c2cc(C(F)(F)F)c3c(n2)sc2c(O)cc(=O)[nH]c23)c(OC)c1", "outcome": "inactive"}
